ELG1 DNA repair: inhibitors of ELG1-dependent DNA repair in HEK293T cells; hit rate 2.3% among 330,000; Potency, µM (top dose mostly 46.1 µM), for inactives: at the top dose activity change, negative = inhibition, usual class: inhibitors; HEK293T ELG1-luciferase reporter, luminescence, 16 h; DNA damage induced by 5-fluorouridine; AID 504467; also: potency is read from the fitted curve at half-maximal effect; nearly all actives have a fitted effect of over 55% in size
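Overnight (16 hr) co-exposure of 2,000 cells/well to 5-fluorouridine and compound at 37 °C preceded detection. Luciferase was quantified via ONE-Glo luminescence; loss of signal denotes inhibition.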
DT40 TDP1 CPT: growth inhibition of DT40 Tdp1-/-;hTDP1 cells with camptothecin (screen for TDP1 inhibitors). Potency, µM (doses to about 46.2 µM), without a hit: top-dose activity change, negative = growth inhibition, actives largely listed as inhibitors. hit rate 12% among 420,000. chicken DT40 Tdp1-/-;hTDP1 cells + 20 nM CPT, ATP luminescence, 48 h; also: potency is read from the fitted curve at half-maximal effect; nearly all actives have a fitted effect of over 55% in size
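Chicken DT40 Tdp1-/- cells stably complemented with human TDP1 were seeded at 400 cells/well in medium containing 20 nM camptothecin, exposed to pin-transferred compounds, and grown at 37 °C for at least 48 hr. Viability was read as ATP luminescence.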
HT1080NT lethal: kills 2HG-producing HT-1080-NT fibrosarcoma cells; HT-1080-NT fibrosarcoma viability, CellTiter-Glo ATP luminescence, 48 h; Potency, µM (doses to about 46.1 µM), for the others: at the highest dose activity, negative = less viability, hits mostly cytotoxic; hit rate 1.6% among 360,000; AID 686970;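 also: NT is the 2HG producing partner of a matched IDH1 knockdown line; potency is read from the fitted curve at half-maximal effect; 0% = DMSO-treated cells and -100% = media-only wells without cells; nearly all actives have a fitted effect of over 55% in size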
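A 48-hour cytotoxicity screen used HT-1080-NT cells plated 2 hours before compound delivery. ATP-based CellTiter-Glo luminescence measured viability, normalized to DMSO and no-cell controls.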
DT40 TDP1 no CPT: qHTS for Inhibitors of human tyrosyl-DNA phosphodiesterase 1 (TDP1): qHTS in cells in absence of CPT; DT40 Tdp1-/- hTDP1 cells, no CPT, ATP luminescence, 48 h; Potency, µM (top dose mostly 46.2 µM), for inactives: top-dose activity change, negative = growth inhibition, usual class: inhibitors; hit rate 15% among 420,000; AID 686978, 2013; also: potency is read from the fitted curve at half-maximal effect; nearly all actives have a fitted effect of over 55% in size
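No-CPT arm: Tdp1-/-;hTDP1 DT40 cells (400/well) plus compounds, incubated ≥48 hr at 37 °C. Readout CellTiter-Glo luminescence.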
HT1080 IDH1KD tx: toxicity to HT-1080 IDH1 knockdown cells (counter line) | hit rate 2% among 360,000 | HT-1080 IDH1 knockdown viability, ATP luminescence, 48 h | Potency, µM (highest dose often 46.1 µM), for inactives: top-dose activity, negative = toxicity, usual class: cytotoxic;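 also: potency is read from the fitted curve at half-maximal effect; 0% = DMSO wells and -100% = cell-free medium wells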
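Luminescent ATP read-out (CellTiter-Glo, 10 min at room temperature) after 48 h compound exposure at 37 °C gave viability of IDH1-knockdown HT-1080 cells. Activity was normalised to DMSO and cell-free wells, then fitted as concentration-response curves.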
IL1B secr inh: inflammasome signaling inhibition, IL-1 beta readout. THP-1 LPS/ATP IL-1B secretion, AlphaLISA, 16 h; hits give low values. activity change, % at 57.5 µM. hit rate 4.7% among 360,000. AID 743279; in the data active = activity change below about -50%; inconclusive = mostly about -30% to -49%
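Secreted IL-1B measured by AlphaLISA bead assay after 16 h compound exposure of THP-1 cells; compounds (final up to 57.5 uM) added 1 h before LPS (250 ng/mL) and ATP (1.25 mM) stimulation; lower signal means less secretion.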
Numbers without * were called inactive; ? = inconclusive; nt = no result given; [ ] = dose if it differs, or a comment. Rows were chosen to be rich in hits. Some 19% of all compounds tested hit in one or more screens of this group. Unless noted, calls follow the shape of the dose curve; as a rule, active = well fitted curve in the direction sought with a large enough effect; inconclusive = small, poorly fitted or top-dose-only effect, or another doubt; inactive = no such curve, though single readings can be large; an effect the other way counts as inactive or inconclusive. Unless noted, % is scaled to controls: 0 for no effect and ±100 for the full control effect.

SMILES | ELG1 DNA repair | DT40 TDP1 CPT | HT1080NT lethal | DT40 TDP1 no CPT | HT1080 IDH1KD tx | IL1B secr inh
COc1c(N)c2c(c([N+](=O)[O-])c1OC)C(=O)OC2 | nt | -2% | 4% | -26% | 17% | -12
O=C(N/N=C/c1ccc(Br)s1)c1cccs1 | ? | 16µM* | -15% | 21µM* | -5% | 10
CCNC(=S)Nc1ccc2c(c1)c(=O)n(C)n2Cc1cccc(C(F)(F)F)c1 | nt | ? | -5% | 23µM* | -8% | 13
Cc1ccc2cc3c(N)nn(C(=O)c4cccc(F)c4)c3nc2c1 | nt | ? | nt | 7.3µM* | nt | nt
COc1cc(CNCc2cc(OC)c(OC)c(OC)c2)cc(OC)c1 | -22% | 13µM* | 0% | 23µM* | 0% | 2
COc1ccc(CNC(=O)Nc2ccc3c(c2)N(C)C(=O)CS3)cc1 | 0% | ? | -3% | ? | 5% | 0
COc1cccc2c1O/C(=N\O)C(C(=O)Nc1cccc(Br)c1)C2 (stereo unspecified) | 13% | -19% | -9% | ? | 0% | -3
COc1ccc2cc3cc(C(=O)NCc4ccc5c(c4)OCO5)oc3nc2c1 | -14% | -6% | 6% | -27% | 1% | -20
COc1ccc(-c2nc(C(N)=O)c3[nH]c(=O)n(-c4cccc(C)c4)c3n2)c(OC)c1 | ? | ? | -12% | 23µM* | -10% | -9
COc1ccc(-n2c(=O)c(CCC(=O)N(C)Cc3ccccc3C)nc3ccccc32)cc1 | ? | ? | -2% | ? | 2% | 0
O=C(Cn1c2ccccc2c2nc3n(c(=O)c21)CCCS3)Nc1ccccc1 | 5.2µM* | 13µM* | ? | ? | ? | ?
CC(C)(C)C(=O)N1CCN(c2nc3ccc(Cl)cc3s2)CC1 | ? | ? | -5% | 23µM* | -16% | ?
Cc1nn(-c2ccccc2)c(Cl)c1C(=O)NCCCCNC(=O)c1c(C)nn(-c2ccccc2)c1Cl | 16µM* | 4% | 1% | -5% | 1% | -14
CC1(C(=O)NS(=O)(=O)c2cccc(Cl)c2)CCN1C(=O)CC1CC1 (stereo unspecified) | nt | 1% | 1% | -12% | 4% | 12
CC1CCCCN1S(=O)(=O)c1cnc(Cl)c(Br)c1 (stereo unspecified) | ? | ? | 3% | ? | -1% | -94*
COc1cc(NC(=O)c2nccn2C)cc(C(=O)Nc2cccc(C(F)(F)F)c2)c1 | 8% | ? | ? | 6.5µM* | ? | 61
COc1cc(CNc2ccc(CNc3ncn[nH]3)cc2)ccc1OCC(=O)NC(C)(C)C | ? | ? | -5% | 16µM* | -6% | -3
CCCC(C(=O)NC(C)(C)C)N(Cc1ccc(F)cc1)C(=O)c1snc(C(N)=O)c1N (stereo unspecified) | 4% | -15% | -2% | ? | -8% | 9
O=C(CSc1ccc(Cl)cc1)N/N=C/c1ccc([N+](=O)[O-])o1 | 6% | 16µM* | -25% | ? | -30% | -29
Cc1cc(Br)ccc1OCCCCNC(C)(C)C | -17% | ? | 13µM* | 21µM* | ? | ?
O=C1C2CCCCC2C(=O)N1c1cccc(OS(=O)(=O)c2ccccc2)c1 (stereo unspecified) | 1% | 1% | 10% | -5% | 1% | 15
CN(C)C(=O)CCc1ccc2c3c([nH]c2c1)[C@]1(CCC2CCCC2)[C@@H](C(=O)N2CCOCC2)C[C@H](CC(=O)NC(C)(C)C)C(=O)N1CC3 | 1% | -24% | 0% | ? | 0% | -6
CCCCNc1nc2sc3c(c2c(=O)n1-c1cccc(Cl)c1)CCN(C)C3 | ? | 21µM* | -17% | 16µM* | -21% | -24
COc1ccc(-c2csc(-c3c(N)c(C(=O)c4ccccc4)n4ccccc34)n2)cc1 | nt | -29% | nt | ? | nt | nt
Cc1ccsc1C1NC(=O)c2ccccc2N1 (stereo unspecified) | 9% | ? | -30% | ? | ? | 34
SMILES | ELG1 DNA repair | DT40 TDP1 CPT | HT1080NT lethal | DT40 TDP1 no CPT | HT1080 IDH1KD tx | IL1B secr inh
Cc1ccc(Nc2nc(N)c3ccccc3n2)cc1Cl | ? | 15µM* | -4% | ? | 0% | -97*
CCOC(=O)c1cc(-c2ccc(C)cc2)n(CC(=O)Nc2ccc(OC)c(Cl)c2)c1C | nt | 18µM* | nt | 16µM* | nt | nt
C=Cn1cc(CNC[C@H]2O[C@@H](n3ccc(N)nc3=O)[C@H](O)[C@@H]2O)c(C)n1 | nt | 1% | 2% | 20% | 3% | -2
Cc1cc(C)nc(NNS(=O)(=O)c2c(F)cc(F)cc2Br)n1 | 28% | ? | -6% | ? | 0% | 8
CC(=O)N1c2ccc(S(=O)(=O)NCC3CCC(C(=O)Nc4ccc(C)cn4)CC3)cc2CC1C (stereo unspecified) | ? | ? | ? | ? | -18% | ?
O=[N+]([O-])c1ccccc1/C=C/c1ccc2ccccc2n1 | ? | -40% | ? | ? | -21% | -79*
CN(C)/C=N/c1c(C#N)cnn1-c1ncnc2sc(-c3ccccc3)cc12 | 18µM* | 21µM* | -9% | 18µM* | -11% | -16
O=C(Cn1cncn1)N/N=C/c1cc([N+](=O)[O-])ccc1O | ? | 5% | -2% | 2% | -1% | -3
CCN1CCN(C(=S)Nc2ccc3nc(N4CCN(CC)CC4)cc(C)c3c2)CC1 | -9% | -83% | -22% | ? | ? | ?
Cc1ccccc1OCCCCc1c(C)n[nH]c1C | 11% | ? | ? | 18µM* | ? | -17
Cn1cnc(S(=O)(=O)N2CCc3ccccc32)c1 | 10% | 13% | 4% | -4% | 12% | 19
CCOC(=O)c1c(C)c(C(=O)Nc2ccc3c(c2)OCCO3)c(C)n1CC | 0% | 10µM* | ? | 11µM* | ? | 16
CCCNC(=O)C1(C)CCCN(Cc2ccccc2N(C)C)C1 (stereo unspecified) | nt | ? | -5% | ? | -1% | -9
O=C(NCCc1ccccn1)c1ccc(OC(F)F)cc1 | ? | -15% | 26% | -6% | 21% | -6
O=C(COC(=O)CN1C(=O)C2CCCCC2C1=O)Nc1c(Cl)cccc1Cl (stereo unspecified) | -4% | ? | 1%[9.24 µM] | -1% | 4% | 15
CCc1ccccc1NCC(=O)Nc1ccc(Cl)c(C(F)(F)F)c1 | -3% | 26µM* | ? | 16µM* | ? | nt
CCCN1CCN(C(=O)c2cc(COc3ccc(F)cc3F)on2)CC1 | 2% | ? | 2% | ? | 9% | 0
CN(Cc1ccc(F)cc1)S(=O)(=O)c1ccc2[nH]c(=O)[nH]c2c1 | nt | -7% | 3% | -28% | 0% | -5

Screening data: PubChem BioAssay, National Center for Advancing Translational Sciences (NCATS)
